Assay [1] in a line: qHTS assay to test for compound auto fluorescence at 535 nm (green) in HEK293 cells (AID 720680). (Quantitative high-throughput screening tests each substance at several concentrations.)
A short description of assay [2]: qHTS assay to test for compound auto fluorescence at 460 nm (blue) in HEK293 cell free culture (AID 720681). Note: potency is the fitted concentration of half-maximal effect. A digest of the protocol: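 Test compounds were pinned into cell-free culture medium (DMEM with 10% FBS) and fluorescence was read directly at Ex/Em 405/460 nm. Signals were expressed as fluorescence equivalents of triamterene, with DMSO vehicle as control.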

Assay [3] in a line: qHTS assay to test for compound auto fluorescence at 535 nm (green) in HEK293 cell free culture (AID 720682). The method in brief: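 Read-out: 485/535 nm fluorescence intensity, calibrated against fluorescein. Medium only (DMEM + 10% FBS, no cells); test compound or DMSO vehicle added by pintool before plate reading.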
Assay [4] can be described thus: qHTS assay to test for compound auto fluorescence at 590 nm (red) in HEK293 cell free culture (AID 720683). The method in brief: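 Tox21 10K library compounds were pinned into cell-free DMEM with 10% FBS and fluorescence was read at excitation 540 nm. Activity is expressed as Rose Bengal sodium equivalency.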
Assay [5] is described as follows: qHTS assay to test for compound auto fluorescence at 590 nm (red) in HepG2 cell free culture (AID 720684). The method in brief:
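Readout: intrinsic compound fluorescence at 590 nm emission after 540 nm excitation, scaled to Rose Bengal sodium. Matrix was cell-free MEM with 10% FBS; DMSO vehicle wells served as control.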

The nature of assay [6]: qHTS assay to test for compound auto fluorescence at 460 nm (blue) in HepG2 cell free culture (AID 720685). Note: potency is the fitted concentration of half-maximal effect. A digest of the protocol:
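Cell-free plates of MEM plus 10% FBS received 23 nL compound or DMSO vehicle; blue-channel (405/460 nm) intensity scored against triamterene as reference fluorophore.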

Assay [7] is described as follows: qHTS assay to test for compound auto fluorescence at 535 nm (green) in HepG2 cell free culture (AID 720686).
Assay [8] can be described thus: qHTS assay to test for compound auto fluorescence at 460 nm (blue) in HepG2 cells (AID 720687). Note: potency is the fitted concentration of half-maximal effect. A digest of the protocol: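 Cells (2,000/well in MEM with 10% FBS) attached overnight at 37 C, then were exposed to compound or DMSO for 1 hr at 37 C, 5% CO2. Fluorescence read at Ex/Em 405/460 nm, expressed as triamterene-equivalent signal.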

Each structure is given as a SMILES string. “And” between values parts separate entries of the source, which are not always exact repeats. Identical values can stand only once. Values without a mark were called inactive. The source made the active and inactive calls. Calls come from the whole dose curve; as a rule, active = well fitted curve in the direction sought with a large enough effect in the repeat runs; inconclusive = weak or mixed curves; inactive = flat fitted curve, though single readings scatter.
Tags give direction and shape of the fitted curve or compound fluorescence and quenching.

On to `CCCN(CCC)c1c([N+](=O)[O-])cc(C(F)(F)F)c(N)c1[N+](=O)[O-]`, for which the compound was classed as inactive in assay [1] and in assay [3]. The Potency result in assay [2], in assay [4], in assay [5], in assay [6], in assay [7] and in assay [8] was “inactive” in each case.
Consider `CCCC(c1cc(C(C)(C)C)c(O)cc1C)c1cc(C(C)(C)C)c(O)cc1C`, for which the compound was classed as inactive in assay [1] and in assay [3]. Moreover, the Potency result in assay [2], in assay [4], in assay [5], in assay [6], in assay [7] and in assay [8] was “inactive” in each case.
As for `CC[C@H]1O[C@]2(CC[C@@H]1C)C[C@@H]1C[C@@H](C/C=C(\C)C[C@@H](C)/C=C/C=C3\CO[C@@H]4[C@H](O)C(C)=C[C@@H](C(=O)O1)[C@]34O)O2`, the compound was called inactive in assay [1] and in assay [3]. For the same compound, the Potency result in assay [2], in assay [4], in assay [5], in assay [6], in assay [7] and in assay [8] was “inactive” in each case.
As for `Oc1ccc2c(c1)-c1ccccc1C2`, the compound was called inactive in assay [1] and in assay [3]. Besides, the Potency result in assay [2], in assay [4], in assay [5], in assay [6], in assay [7] and in assay [8] was “inactive” in each case.
On to `O=C1C=CC(=O)N1`, for which the compound was called inactive in assay [1] and in assay [3]. In addition, the Potency result in assay [2], in assay [4], in assay [5], in assay [6], in assay [7] and in assay [8] was “inactive” in each case.
Take `CCOC(=O)c1nc(C(Cl)(Cl)Cl)n(-c2ccc(Cl)cc2Cl)n1`: the call in assay [1] and in assay [3] was inactive. Besides, the Potency result in assay [2], in assay [4], in assay [5], in assay [6], in assay [7] and in assay [8] was “inactive” each time.
For the compound `Nc1c2ccccc2nc2ccccc12`, the call in assay [1] and in assay [3] was inactive. Also, the Potency is 11.2 µM (active) and 15.8 µM (active) in assay [2]; 14.1 µM [fluorescent] (active) and 15.8 µM [fluorescent] (active) in assay [6]; 11.2 µM [fluorescent] (active) and 15.8 µM [fluorescent] (active) in assay [8]. The Potency result in assay [4], in assay [5] and in assay [7] was “inactive” in each case.
Turning to `CCCCCCCCCCCC[N+](C)(C)CCCCCCCCCCCC`, the result in assay [1] and in assay [3] was inactive. In addition, the Potency result in assay [2], in assay [4], in assay [5], in assay [6], in assay [7] and in assay [8] was “inactive” in each case.
For the compound `Oc1cccc(-c2c3nc(c(-c4cccc(O)c4)c4ccc([nH]4)c(-c4cccc(O)c4)c4nc(c(-c5cccc(O)c5)c5ccc2[nH]5)CC4)C=C3)c1`, the compound was classed as inactive in assay [1] and in assay [3]. Moreover, the Potency entry in assay [2], in assay [4], in assay [5], in assay [6], in assay [7] and in assay [8] was “inactive” in each case.
As for `CCCCN1C(=O)[C@@H]([C@H](O)C2CCCCC2)NC(=O)C12CCN(Cc1ccc(Oc3ccc(C(=O)O)cc3)cc1)CC2`, the outcome in assay [1] and in assay [3] was inactive. In addition, the Potency result in assay [2], in assay [4], in assay [5] and in assay [6] was “inactive” in each case.
As to `Cc1cc(=O)oc2cc(N(C)C)ccc12`, the result in assay [1] and in assay [3] was inactive. In addition, the Potency in assay [2] was 39.8 µM (active); in assay [6], 44.7 µM [fluorescent] (active); in assay [8], 44.7 µM [fluorescent] (active). Moreover, the Potency entry in assay [4], in assay [5] and in assay [7] was “inactive” each time.
`CCCCCCCC/C=C/CCCCCCCC1=NCCN1CCO`: the call in assay [1] and in assay [3] was inactive. Moreover, the Potency result in assay [2], in assay [4], in assay [5], in assay [6], in assay [7] and in assay [8] was “inactive” in each case.
For the compound `CCCCCCCCCCCCc1ccc(O)cc1`, the outcome in assay [1] and in assay [3] was inactive. For the same compound, the Potency result in assay [2], in assay [4], in assay [5], in assay [6], in assay [7] and in assay [8] was “inactive” in each case.
Consider `CC(C)(C)c1ccc(C(=O)CCCN2CCC(OC(c3ccccc3)c3ccccc3)CC2)cc1`, for which the outcome in assay [1] and in assay [3] was inactive. Also, the Potency entry in assay [2], in assay [4], in assay [5], in assay [6], in assay [7] and in assay [8] was “inactive” in each case.
On to `CC1(C)CCC(C)(C)c2cc(C(=O)Nc3ccc(C(=O)O)cc3)ccc21`, for which the call in assay [1] and in assay [3] was inactive. Also, the Potency result in assay [2], in assay [4], in assay [5] and in assay [6] was “inactive” each time.
In the case of `CN(C)C(=O)C1(N2CCCCC2)CCN(CC[C@@]2(c3ccc(Cl)c(Cl)c3)CN(C(=O)c3ccccc3)CCO2)CC1`, the compound was classed as inactive in assay [1] and in assay [3]. The Potency result in assay [2], in assay [4], in assay [5], in assay [6], in assay [7] and in assay [8] was “inactive” throughout.
For the compound `OC1(c2ccc(Cl)c(C(F)(F)F)c2)CCN(CCCC(c2ccc(F)cc2)c2ccc(F)cc2)CC1`, the outcome in assay [1] and in assay [3] was inactive. Also, the Potency result in assay [2], in assay [4], in assay [5], in assay [6], in assay [7] and in assay [8] was “inactive” in each case.
`CCCCCCCCCCCCCCCCCC[N+](C)(C)C`: the outcome in assay [1] and in assay [3] was inactive. In addition, the Potency result in assay [2], in assay [4], in assay [5], in assay [6], in assay [7] and in assay [8] was “inactive” throughout.
Take `C/C=C1/C(=O)C[C@H]2[C@@H]3CCC4=CC(=O)CC[C@]4(C)[C@H]3CC[C@]12C`: the compound was called inactive in assay [1] and in assay [3]. The Potency entry in assay [2], in assay [4], in assay [5], in assay [6] and in assay [7] was “inactive” throughout.
Consider `CCCCC(CC)CN=C(N)NC(N)=NCCCCCCN=C(N)NC(N)=NCC(CC)CCCC` (stereo not given), for which the outcome in assay [1] and in assay [3] was inactive. The Potency entry in assay [2], in assay [4], in assay [5], in assay [6], in assay [7] and in assay [8] was “inactive” throughout.
As for `N=C1N=C(N)c2cc3ccccc3cc21`, the compound was called inactive in assay [1] and in assay [3]. The Potency in assay [2] was 31.6 µM (active); in assay [6], 28.2 µM [fluorescent] (active). For the same compound, the Potency result in assay [4], in assay [5] and in assay [7] was “inactive” throughout.
Take `CCCCCCCC/C=C\CCCCCCCCOCCO`: the compound was called inactive in assay [1] and in assay [3]. In addition, the Potency result in assay [2], in assay [4], in assay [5], in assay [6] and in assay [7] was “inactive” throughout.
As for `Cc1cc(O)c(C(C)(C)C)cc1C(C)(C)C`, the outcome in assay [1] and in assay [3] was inactive. Also, the Potency result in assay [2], in assay [4], in assay [5], in assay [6], in assay [7] and in assay [8] was “inactive” throughout.
On to `NC(=NCCCCCCN=C(N)/N=C(\N)Nc1ccc(Cl)cc1)/N=C(\N)Nc1ccc(Cl)cc1`, for which the compound was called inactive in assay [1] and in assay [3]. For the same compound, the Potency entry in assay [2], in assay [4], in assay [5], in assay [6], in assay [7] and in assay [8] was “inactive” each time.

For the origin of these results see PubChem BioAssay (Tox21).
